Results on 36 molecules are retold here after PMC9911399, “Two distinct binding modes provide the RNA-binding protein RbFox with extraordinary sequence specificity”.

Changes are numbered by the printed parent chain; changes in the protein carry UniProt numbers. In all, about 16,000 sequences were measured (“ka relative to ugcaugu”: median about 0.096, highest 2% from about 0.35 on). The sample holds the highest values, similar sequences and a random draw of the others, so the mix is not that of the screen.

T1: RBFOX1 RRM RbFoxmut (Fox-RRM*) (Homo sapiens, UniProt Q9NWB1 109-208, R118D;E147R;N151S;E152T)
T1 sequence: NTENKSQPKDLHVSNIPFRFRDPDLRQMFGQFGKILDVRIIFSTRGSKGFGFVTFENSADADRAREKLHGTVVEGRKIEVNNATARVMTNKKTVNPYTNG

B1: CACUACA (DNA:RNA)
RNA: GGGAGACCGGAAUUCAGAUUGUCCCACUACAUUAAAUCCCGUCGUAGCCACCA
DNA 1: CAATCTGAATTCCGGTCTCCC
DNA 2: TGGTGGCTACGACGGGATT
B2: UUAGGGA (DNA:RNA)
RNA: B1 RNA with C25U, A26U, C27A, U28G, A29G, C30G
DNA 1: CAATCTGAATTCCGGTCTCCC
DNA 2: TGGTGGCTACGACGGGATT
B3: AGCCGCU (DNA:RNA)
RNA: B1 RNA with C25A, A26G, U28C, A29G, A31U
DNA 1: CAATCTGAATTCCGGTCTCCC
DNA 2: TGGTGGCTACGACGGGATT
B4: GCUCAAC (DNA:RNA)
RNA: B1 RNA with C25G, A26C, C27U, U28C, C30A, A31C
DNA 1: CAATCTGAATTCCGGTCTCCC
DNA 2: TGGTGGCTACGACGGGATT
B5: UCGCGAA (DNA:RNA)
RNA: B1 RNA with C25U, A26C, C27G, U28C, A29G, C30A
DNA 1: CAATCTGAATTCCGGTCTCCC
DNA 2: TGGTGGCTACGACGGGATT
B6: UGACUUG (DNA:RNA)
RNA: GGGAGACCGGAAUUCAGAUUGUCCUGACUUGUUAAAUCCCGUCGUAGCCACCA
DNA 1: CAATCTGAATTCCGGTCTCCC
DNA 2: TGGTGGCTACGACGGGATT
B7: AUCCGCU (DNA:RNA)
RNA: B1 RNA with C25A, A26U, U28C, A29G, A31U
DNA 1: CAATCTGAATTCCGGTCTCCC
DNA 2: TGGTGGCTACGACGGGATT
B8: AAGCAUC (DNA:RNA)
RNA: B1 RNA with C25A, C27G, U28C, C30U, A31C
DNA 1: CAATCTGAATTCCGGTCTCCC
DNA 2: TGGTGGCTACGACGGGATT
B9: AAGCAUG (DNA:RNA)
RNA: B6 RNA with U25A, G26A, A27G, U29A
DNA 1: CAATCTGAATTCCGGTCTCCC
DNA 2: TGGTGGCTACGACGGGATT
B10: AAGCAUA (DNA:RNA)
RNA: B1 RNA with C25A, C27G, U28C, C30U
DNA 1: CAATCTGAATTCCGGTCTCCC
DNA 2: TGGTGGCTACGACGGGATT
B11: ACAUGCG (DNA:RNA)
RNA: B1 RNA with C25A, A26C, C27A, A29G, A31G
DNA 1: CAATCTGAATTCCGGTCTCCC
DNA 2: TGGTGGCTACGACGGGATT
B12: GCAUUAA (DNA:RNA)
RNA: B1 RNA with C25G, A26C, C27A, A29U, C30A
DNA 1: CAATCTGAATTCCGGTCTCCC
DNA 2: TGGTGGCTACGACGGGATT
B13: CCAUGCC (DNA:RNA)
RNA: B1 RNA with A26C, C27A, A29G, A31C
DNA 1: CAATCTGAATTCCGGTCTCCC
DNA 2: TGGTGGCTACGACGGGATT
B14: GAAUGCA (DNA:RNA)
RNA: B1 RNA with C25G, C27A, A29G
DNA 1: CAATCTGAATTCCGGTCTCCC
DNA 2: TGGTGGCTACGACGGGATT
B15: GCCUGCC (DNA:RNA)
RNA: B1 RNA with C25G, A26C, A29G, A31C
DNA 1: CAATCTGAATTCCGGTCTCCC
DNA 2: TGGTGGCTACGACGGGATT
B16: GUCCGCA (DNA:RNA)
RNA: B1 RNA with C25G, A26U, U28C, A29G
DNA 1: CAATCTGAATTCCGGTCTCCC
DNA 2: TGGTGGCTACGACGGGATT
B17: GCAUGCA (DNA:RNA)
RNA: B1 RNA with C25G, A26C, C27A, A29G
DNA 1: CAATCTGAATTCCGGTCTCCC
DNA 2: TGGTGGCTACGACGGGATT
B18: GAUUGCA (DNA:RNA)
RNA: B1 RNA with C25G, C27U, A29G
DNA 1: CAATCTGAATTCCGGTCTCCC
DNA 2: TGGTGGCTACGACGGGATT
B19: CGAUGCA (DNA:RNA)
RNA: B1 RNA with A26G, C27A, A29G
DNA 1: CAATCTGAATTCCGGTCTCCC
DNA 2: TGGTGGCTACGACGGGATT
B20: GCAUGCG (DNA:RNA)
RNA: B1 RNA with C25G, A26C, C27A, A29G, A31G
DNA 1: CAATCTGAATTCCGGTCTCCC
DNA 2: TGGTGGCTACGACGGGATT
B21: GCAUCCC (DNA:RNA)
RNA: B1 RNA with C25G, A26C, C27A, A29C, A31C
DNA 1: CAATCTGAATTCCGGTCTCCC
DNA 2: TGGTGGCTACGACGGGATT
B22: GCAUGCC (DNA:RNA)
RNA: B1 RNA with C25G, A26C, C27A, A29G, A31C
DNA 1: CAATCTGAATTCCGGTCTCCC
DNA 2: TGGTGGCTACGACGGGATT
B23: ACGCACA (DNA:RNA)
RNA: B1 RNA with C25A, A26C, C27G, U28C
DNA 1: CAATCTGAATTCCGGTCTCCC
DNA 2: TGGTGGCTACGACGGGATT
B24: GCCGUUU (DNA:RNA)
RNA: B6 RNA with U25G, G26C, A27C, C28G, G31U
DNA 1: CAATCTGAATTCCGGTCTCCC
DNA 2: TGGTGGCTACGACGGGATT
B25: UCGUGAC (DNA:RNA)
RNA: B1 RNA with C25U, A26C, C27G, A29G, C30A, A31C
DNA 1: CAATCTGAATTCCGGTCTCCC
DNA 2: TGGTGGCTACGACGGGATT
B26: UCACAUA (DNA:RNA)
RNA: B6 RNA with G26C, U29A, G31A
DNA 1: CAATCTGAATTCCGGTCTCCC
DNA 2: TGGTGGCTACGACGGGATT
B27: GUAUGCA (DNA:RNA)
RNA: B1 RNA with C25G, A26U, C27A, A29G
DNA 1: CAATCTGAATTCCGGTCTCCC
DNA 2: TGGTGGCTACGACGGGATT
B28: GGAUGCA (DNA:RNA)
RNA: B1 RNA with C25G, A26G, C27A, A29G
DNA 1: CAATCTGAATTCCGGTCTCCC
DNA 2: TGGTGGCTACGACGGGATT
B29: AUAUGCA (DNA:RNA)
RNA: B1 RNA with C25A, A26U, C27A, A29G
DNA 1: CAATCTGAATTCCGGTCTCCC
DNA 2: TGGTGGCTACGACGGGATT
B30: UCCCGUA (DNA:RNA)
RNA: B6 RNA with G26C, A27C, U29G, G31A
DNA 1: CAATCTGAATTCCGGTCTCCC
DNA 2: TGGTGGCTACGACGGGATT
B31: CUGAAUG (DNA:RNA)
RNA: B1 RNA with A26U, C27G, U28A, C30U, A31G
DNA 1: CAATCTGAATTCCGGTCTCCC
DNA 2: TGGTGGCTACGACGGGATT
B32: CCCUGAA (DNA:RNA)
RNA: B1 RNA with A26C, A29G, C30A
DNA 1: CAATCTGAATTCCGGTCTCCC
DNA 2: TGGTGGCTACGACGGGATT
B33: UGAUUGU (DNA:RNA)
RNA: B6 RNA with C28U, U30G, G31U
DNA 1: CAATCTGAATTCCGGTCTCCC
DNA 2: TGGTGGCTACGACGGGATT
B34: CUGAAUC (DNA:RNA)
RNA: B1 RNA with A26U, C27G, U28A, C30U, A31C
DNA 1: CAATCTGAATTCCGGTCTCCC
DNA 2: TGGTGGCTACGACGGGATT
B35: UGAAAUG (DNA:RNA)
RNA: B6 RNA with C28A, U29A
DNA 1: CAATCTGAATTCCGGTCTCCC
DNA 2: TGGTGGCTACGACGGGATT
B36: UGAAUGU (DNA:RNA)
RNA: B6 RNA with C28A, U30G, G31U
DNA 1: CAATCTGAATTCCGGTCTCCC
DNA 2: TGGTGGCTACGACGGGATT

The test addresses T1, RBFOX1 RRM RbFoxmut (Fox-RRM*). Description: EMSA; HiTS-Eq, 1 nM pool, 10 min; buffer printed only for the single-RNA assays: 10 mM Tris pH 7.5, 150 mM NaCl, 3.4 mM EDTA, 0.001% NP-40, 30 C. The settings on record: tags: His6 N-terminal (pET28a); label: 5' 32P. The method, boiled down:
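Relative association constants, normalised to the cognate motif, were derived by comparing read counts of each RNA species with those of the control reaction. The RNA sequenced was the free fraction, separated by 8% native PAGE after a 10 min equilibration in 50 µL of 1 nM 5′-radiolabelled RNA (7 randomized nucleotides) with increasing concentrations of purified wild-type or mutant RbFox RRM.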
As to B1, the binding signal is 0.13 KA relative to UGCAUGU. Next, B2: 0.0529 KA relative to UGCAUGU.

As for B3, the binding signal was 0.0799 KA relative to UGCAUGU. B4: the binding signal is 0.0746 KA relative to UGCAUGU.

Regarding B5, the binding signal was 0.105 KA relative to UGCAUGU. Consider B6, for which the binding signal was 0.272 KA relative to UGCAUGU. Regarding B7, the binding signal was 0.121 KA relative to UGCAUGU. For B8 the value was 0.196 KA relative to UGCAUGU; for B9, 0.715 KA relative to UGCAUGU; for B10, 0.0958 KA relative to UGCAUGU. For B11 the value was 0.139 KA relative to UGCAUGU; for B12, 0.141 KA relative to UGCAUGU. Next, B13: 0.19 KA relative to UGCAUGU; B14: 1.03 KA relative to UGCAUGU; B15: 0.176 KA relative to UGCAUGU. As to B16, the binding signal was 0.107 KA relative to UGCAUGU. For B17 the value was 0.828 KA relative to UGCAUGU; for B18, 0.171 KA relative to UGCAUGU. With B19, the binding signal is 0.158 KA relative to UGCAUGU. B20: the binding signal was 0.872 KA relative to UGCAUGU. Take B21: the binding signal is 0.142 KA relative to UGCAUGU.

For B22, the binding signal is 0.651 KA relative to UGCAUGU. B23: the binding signal was 0.105 KA relative to UGCAUGU. Turning to B24, the binding signal is 0.0818 KA relative to UGCAUGU. For the molecule B25, the binding signal is 0.0717 KA relative to UGCAUGU. For B26 the value was 0.112 KA relative to UGCAUGU; for B27, 0.574 KA relative to UGCAUGU.

Take B28: the binding signal is 0.24 KA relative to UGCAUGU. Consider B29, for which the binding signal was 0.208 KA relative to UGCAUGU. Next, B30: 0.12 KA relative to UGCAUGU.

For B31, the binding signal is 0.915 KA relative to UGCAUGU. Consider B32, for which the binding signal is 0.0778 KA relative to UGCAUGU. Next, B33: 0.308 KA relative to UGCAUGU. Next, B34: 0.315 KA relative to UGCAUGU; B35: 0.158 KA relative to UGCAUGU; B36: 0.75 KA relative to UGCAUGU.
